Data on 32 molecules can be found in ChEMBL document CHEMBL3433997, “St. Jude Leishmania screening dataset” (2016).

Type in all cases: functional
The target of assay [1] is Solute carrier family 2, facilitated glucose transporter member 1 (Homo sapiens) (UniProt P11166). In words: ST_JUDE_LEISH: Cytotoxicity at 2uM final concentration against transgenic Leishmania Mexicana promastigotes LmGLUT1 that are glucose transport deficient and complemented with the human glucose transporter GLUT1. Activity is measured by DNA content using SYBR green in vitro.

Assay [2] deals with Hexose transporter 1 (Plasmodium falciparum) (UniProt O97467). Briefly: ST_JUDE_LEISH: Cytotoxicity at 2uM final concentration against transgenic Leishmania Mexicana promastigotes LmPfHT that are glucose transport deficient and complemented with the Plasmodium falciparum hexose transporter. Activity is measured by DNA content using SYBR green in vitro.
In assay [3] the target is Glucose transporter (Leishmania mexicana) (UniProt O61059). Briefly: ST_JUDE_LEISH: Cytotoxicity at 2uM final concentration against transgenic Leishmania Mexicana promastigotes LmGT2 that are glucose transport deficient and complemented with the L. Mexicana glucose transporter 2. Activity is measured by DNA content using SYBR green in vitro.

Structures are written as SMILES.

Chain of Solute carrier family 2, facilitated glucose transporter member 1 (Homo sapiens) (P11166 whole entry): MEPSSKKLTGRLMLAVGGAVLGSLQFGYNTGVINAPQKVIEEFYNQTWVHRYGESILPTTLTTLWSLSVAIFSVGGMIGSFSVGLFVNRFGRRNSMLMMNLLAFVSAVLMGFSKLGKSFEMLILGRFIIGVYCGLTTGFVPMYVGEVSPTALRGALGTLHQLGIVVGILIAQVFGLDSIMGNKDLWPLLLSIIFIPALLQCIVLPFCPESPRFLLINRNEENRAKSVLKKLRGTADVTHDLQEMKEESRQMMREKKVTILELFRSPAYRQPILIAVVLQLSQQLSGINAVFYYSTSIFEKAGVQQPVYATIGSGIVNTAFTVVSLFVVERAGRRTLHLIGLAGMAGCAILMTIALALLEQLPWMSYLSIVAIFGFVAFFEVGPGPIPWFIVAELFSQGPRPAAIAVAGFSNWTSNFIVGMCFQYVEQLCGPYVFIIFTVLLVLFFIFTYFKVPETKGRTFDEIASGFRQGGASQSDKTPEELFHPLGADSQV

With `CC(=O)Nc1ncc(C(=O)Nc2cccc(-c3cccc(-c4nc5cc(F)ccc5[nH]4)c3)c2)s1`, the inhibition – broadly, the drop in the measured response relative to a control, in per cent – in assay [1] came out at 1.74%; in assay [2], 2.62%; in assay [3] it was 1.65%.

Consider `CCn1c(C(C)C)cc2c3c(N)nc(N)nc3ccc21`, for which the inhibition in assay [1] came to 50.6%; in assay [2] it was 61.1%; in assay [3], 42%.

In the case of `O=C(Nc1nc2cc(S(=O)(=O)NCCc3cccc(F)c3)ccc2n1CCCn1ccnc1)c1ccc(Cl)cc1`, the results for the inhibition in assay [1], in assay [2] and in assay [3] were 1.22%, 0.32% and 4.97%, respectively.

`CCN(CC)C(=O)C1CCN(C(C(=O)N2CCN(CC(=O)N3CCCC3)CC2)c2cc3ccccc3o2)CC1` (stereo unspecified): the values for the inhibition in assay [1], in assay [2] and in assay [3] were 2.21%, 0.62% and 1.61%, respectively.

Take `COc1ccc(Cn2c(Nc3cccc(C(F)(F)F)c3)nc3cc(C(=O)NCCN4CCCC4)cnc32)cc1Cl`: the inhibition in assay [1] was 13.2%; in assay [2], 12.9%; in assay [3], 15.6%.

As for `N#Cc1ccc(CN2CCCN(Cc3cccc(NC(=O)c4ccc(-c5ccccc5)cc4)c3)CC2)cc1`, the values for the inhibition in assay [1], in assay [2] and in assay [3] were 1.73%, 9.67% and 4.12%, respectively.

Consider `O=C(C=Cc1ccc(Cl)c(Cl)c1)NCCCCCN1CCCC(CCCNC(=O)c2sc3ccccc3c2Cl)C1` (stereo unspecified), for which the inhibition was 2.3% in assay [1], 1.22% in assay [2] and -0.49% in assay [3].

As to `O=c1ccc(-c2nc3cc(Cl)c(Cl)cc3n2Cc2ccc(Cl)cc2Cl)c[nH]1`, the inhibition in assay [1] is -0.54%; in assay [2] it was -0.54%; in assay [3], -0.93%.

As to `CN1CCC(N(Cc2ccc(N3CCN(Cc4c[nH]c5ccc(Cl)cc45)CC3)nc2)C2CC2)CC1`, the inhibition came out at 9.81% in assay [1], 4.81% in assay [2] and 10.7% in assay [3].

Turning to `N#Cc1ccc2[nH]c(-c3cc(-c4cccc(F)c4)cnc3N)nc2c1`, the inhibition in assay [1] is 6.56%; in assay [2], 7.71%; in assay [3], 3.77%.

Turning to `O=C(c1cc2ccccc2o1)N1CCc2cc3nccc(N4CCN5CCC[C@H]5C4)c3cc21`, the inhibition was 3.95% in assay [1], 4.36% in assay [2] and 6.35% in assay [3].

Regarding `CC(C)NC(=N)NN=Cc1ccc(Cl)c(Cl)c1`, the inhibition in assay [1] amounted to 5.7%; in assay [2] it was 2.99%; in assay [3] it was 0.07%.

Take `COc1cccc2c(N/N=C/c3cccc([N+](=O)[O-])c3)ccnc12`: the inhibition in assay [1] came to 13.4%; in assay [2], 10.8%; in assay [3] it was 8.14%.

As for `COc1ccc2nccc([C@@H](O)CN3CCC(NC(=O)c4ccc(Oc5ccccc5)cc4)CC3)c2c1`, the inhibition in assay [1] was 3.02%; in assay [2], 8.83%; in assay [3], 1.34%.

`CC(C)(CC1CCCCC1)NC(=O)[C@H](CC1CCCCC1)Nc1ccc(C#N)c2ccccc12`: the values for the inhibition in assay [1], in assay [2] and in assay [3] were 1.82%, 1.4% and -1.9%, respectively.

With `O=C(CCc1cccnc1)Nc1ccc(-c2cccc(-c3nc4cc(F)ccc4[nH]3)c2)cc1`, the inhibition worked out at 10.7% in assay [1], 9.99% in assay [2] and 8.65% in assay [3].

Regarding `c1cncc(CCNCc2ccc(-c3ccc(CNC4Cc5ccccc5C4)cc3)cc2)c1`, the values for the inhibition in assay [1], in assay [2] and in assay [3] were 5.14%, 3.57% and 3.87%, respectively.

`N=C(N)c1ccc(NC(=O)Cc2nc3cc(C(=N)N)ccc3[nH]2)cc1`: the inhibition in assay [1] is -0.77%; in assay [2], -0.09%; in assay [3], -0.08%.

Regarding `Cc1nc(NCc2ccccc2)cc(Nc2cc(NCc3ccccc3)nc(C)n2)n1`, the inhibition amounted to 4.26% in assay [1], 3.76% in assay [2] and 1.98% in assay [3].

With `COc1cccc(CNC(=O)c2cnc(N3CCN(c4ccncc4)CC3)c(Cl)c2)c1`, the inhibition was determined as 18% in assay [1], 23.8% in assay [2] and 10.9% in assay [3].

With `COc1ccc(CNC(=O)NC2CCN(c3ccnc(Nc4ccc(F)cc4)n3)CC2)cc1`, the inhibition in assay [1] is 0.86%; in assay [2], 1.1%; in assay [3] it was 0.64%.

`CCOc1c(OC)ccc2c1CCN(CCN1CCC(CNC(=O)c3ccc(-c4ccc(C(F)(F)F)cc4)cc3)CC1)C2`: the inhibition was -1.88% in assay [1], -0.64% in assay [2] and 0.24% in assay [3].

For the molecule `O=C(O[C@@H]1CN[C@H](C#Cc2cc3ncnc(Nc4ccc5c(cnn5Cc5cccc(F)c5)c4)c3s2)C1)N1CCCC1`, the inhibition in assay [1] was 1.37%; in assay [2], 0.19%; in assay [3], -1.8%.

For the molecule `CC1(C)NC(N)=NC(=N)N1OCCCc1ccc(Cl)cc1Cl`, the inhibition was 2.76% in assay [1], 1.95% in assay [2] and 2.33% in assay [3].

With `CN1CCC=C(C(=O)NCC(C)(C)c2nc(-c3ccc(Cl)c(O)c3)c(-c3ccncc3)[nH]2)C1`, the inhibition in assay [1] was found to be 6.76%; in assay [2] it was 9.88%; in assay [3], 7.7%.

As to `O=C(/C=C/c1ccc(Cl)c(Cl)c1)NCCCCCCN1CCN(C(=O)Nc2cc(F)cc(F)c2)CC1`, the inhibition in assay [1] turned out to be 5.47%; in assay [2] it was 5.75%; in assay [3], 7.38%.

On to `O=C(/C=C/c1ccc(Cl)c(Cl)c1)NCCCCCCN1CCN(C(=O)Nc2cccc(Cl)c2)CC1`, for which the inhibition in assay [1] worked out at 0.57%; in assay [2], 1.97%; in assay [3], 3.02%.

Regarding `CCc1cc(Cc2cnc(N)nc2N)cc(CC)c1OC`, the results for the inhibition in assay [1], in assay [2] and in assay [3] were 2.48%, 0.46% and -1.28%, respectively.

For `COc1ccc(CNC(=O)c2cnc3c(O)cccc3c2Nc2cccc(NC(=O)c3ccc(F)cc3)c2)cc1`, the values for the inhibition in assay [1], in assay [2] and in assay [3] were 76%, 78.5% and 75.3%, respectively.

`CCC[C@@H](/C=N/N(C)C(=O)OC(C)(C)C)NC(=O)[C@H](CC(C)C)NC(=O)c1cc2cccc(OC)c2o1`: the inhibition in assay [1] amounted to 3.02%; in assay [2], 3.92%; in assay [3], 0.27%.

Regarding `O=C1NC(c2ccc(N3CCCCCC3)cc2)Nc2ccccc21` (stereo unspecified), the inhibition in assay [1] is 6.32%; in assay [2], 4.82%; in assay [3] it was 2.21%.

As for `CCCCCCCc1c2c(C)c(C(=O)OCC)nc-2cc2n1CC(C)=C2C`, the inhibition was found to be 3.56% in assay [1], 2.2% in assay [2] and 3.09% in assay [3].
